KCNQ2 block: blocks the rat KCNQ2 potassium channel. B-score at 10 µM. AID 2156. actives 1.1% (n = 310,000). CHO-K1 KCNQ2, FluxOR thallium flux, 20 min; hits give low values;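 active = fluorescence ratio B-score at most minus 3 library SDs, with starting brightness B-score within 2 library SDs, cut at about -5.5 in these data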
Target sequence (O88943 whole entry, looked up): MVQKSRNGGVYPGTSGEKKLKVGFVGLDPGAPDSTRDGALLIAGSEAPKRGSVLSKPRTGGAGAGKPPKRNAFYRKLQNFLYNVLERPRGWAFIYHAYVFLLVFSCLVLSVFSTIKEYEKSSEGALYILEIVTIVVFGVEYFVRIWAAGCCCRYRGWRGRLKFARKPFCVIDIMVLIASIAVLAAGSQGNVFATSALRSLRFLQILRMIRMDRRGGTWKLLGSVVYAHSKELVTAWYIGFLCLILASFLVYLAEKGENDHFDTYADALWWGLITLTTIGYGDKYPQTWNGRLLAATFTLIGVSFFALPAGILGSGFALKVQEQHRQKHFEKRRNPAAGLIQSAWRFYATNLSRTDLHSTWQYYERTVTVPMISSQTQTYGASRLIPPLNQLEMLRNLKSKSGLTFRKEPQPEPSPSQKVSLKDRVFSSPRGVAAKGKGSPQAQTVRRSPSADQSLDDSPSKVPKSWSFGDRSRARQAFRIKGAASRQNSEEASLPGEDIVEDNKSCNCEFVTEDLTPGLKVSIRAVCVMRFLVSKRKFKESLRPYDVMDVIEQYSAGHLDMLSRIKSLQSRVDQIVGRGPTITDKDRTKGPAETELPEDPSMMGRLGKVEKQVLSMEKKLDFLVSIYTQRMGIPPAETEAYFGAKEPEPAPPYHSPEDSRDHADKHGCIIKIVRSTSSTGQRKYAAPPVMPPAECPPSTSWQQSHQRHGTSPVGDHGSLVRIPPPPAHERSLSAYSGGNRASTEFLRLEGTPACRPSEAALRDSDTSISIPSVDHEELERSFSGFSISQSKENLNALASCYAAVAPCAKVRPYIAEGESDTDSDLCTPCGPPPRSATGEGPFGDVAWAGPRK
KCNQ2 enhance: potentiators of rat KCNQ2 potassium channel; O88943; CHO-K1 KCNQ2, FluxOR thallium flux fluorescence; hits give high values; B-score at 10 µM; actives 0.54% (n = 310,000); AID 2239;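 active = fluorescence ratio B-score at least 3 SD of library B-scores, with initial fluorescence B-score within 3 of them, cut at about 5.3 in these data; same plate scores as AID 2156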;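 also: B-score of peak minus minimum over baseline fluorescence ratio after K+ and Tl+ stimulus; positive B-score means potentiation of KCNQ2 with more thallium influx and brighter signal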
* hit, by the source's call; i = inactive; . = no result shown. A selection: hits, their analogues and other compounds. The true share with any hit is near 1.6%.

SMILES	KCNQ2 block	KCNQ2 enhance
Cc1ccc(-c2csc3nc[nH]c(=S)c23)cc1	i	14*
CC(C)(C)N(Cc1ccccc1)C(=O)CCc1ccccc1	-6.6*	-6.6
COc1ccccc1C(=O)C1CCCN(C(=O)c2cccc(-n3cccn3)c2)C1 (centres undefined)	i	.
Cc1csc2nc(CNC(=O)c3cccc(C(F)(F)F)c3)cn12	-6.2*	-6.2
Cc1cccc(N2CCN(C(=O)c3cc4c(=O)n(C)c5ccccc5c4n3C)CC2C)c1 (centres undefined)	-6.1*	-6.1
Cc1ccc(NC(=O)C(OC(=O)c2cc(C)oc2C)c2ccccc2)cc1 (centres undefined)	i	.
O=C(NCc1ccccc1)c1cc[n+](CC(=O)c2cccs2)cc1	i	1.3
Cc1ccc(N(CC2CO2)S(=O)(=O)c2ccc([N+](=O)[O-])cc2)cc1 (centres undefined)	-6.8*	-6.8
COc1ccc(C(=O)Nc2ccnn2C2CCN(C(=O)c3cnsn3)CC2)cc1	i	.
COc1ccc(-c2cc(CC3(C(=O)O)CCN(C(=O)OC(C)(C)C)CC3)on2)c(OC)c1	i	.
CC(C)CNC(=O)c1c2c(nc3ccccc13)-c1ccccc1CC2	i	.
CC1=C(C(=O)OC2CCCC2)C(c2ccc(C)o2)C2=C(CC(c3cccs3)CC2=O)N1 (centres undefined)	-5.7*	-5.7
CC(C)OCCCn1c(=O)c2ccccc2n2c(CCC(=O)O)nnc12	i	1.6
Cc1ccc(CNC(=O)C(CC(C)C)OC(=O)c2ccco2)cc1 (centres undefined)	i	3.6
COc1ccc(CCNc2nc(C)nc3c2oc2ccccc23)cc1OC	-5.6*	-5.6
CCC(C)n1c(=S)[nH]c2ccccc2c1=O (centres undefined)	i	6.8*
COc1ccc(CNCc2cccc(Cl)c2)cc1	i	0.35
CCOc1ccccc1O[C@H](c1ccccc1)[C@H]1CNCCO1	i	.
Cc1ccc(-c2cc3cccc[n+]3cc2-c2ccc(C)cc2)cc1	i	.
COc1cccc(CN2CCN(C(=O)c3cc(-c4cccnc4)nc4ccc(C)cc34)CC2)c1	-7.3*	-7.3
O=C(Nc1ccccc1C(F)(F)F)c1cc2ccccc2o1	i	.
COc1ccc(CNc2ncc(-c3ccccc3)n2C)c2ccccc12	-5.7*	-5.7
Cc1ccc(NC(=O)CNC(=O)C2CCCCC2)nc1	i	0.07
Oc1ccc(CCNc2ncnc3ccc(Cl)cc23)cc1	i	.
CC1CCN(CCc2nc3cc(NC(=O)C(C)C)ccc3n2C)CC1	i	.
SMILES	KCNQ2 block	KCNQ2 enhance
NC(=O)C1CCN(C(=O)CCSCc2ccccc2)CC1	i	.
CC(=O)c1cccc(NC(=O)CSc2ncc(C(=O)Nc3ccccc3)c(=O)n2C)c1	i	.
COc1ccc(OCC(=O)Nc2ccc(OC)c(S(=O)(=O)N3CCCCC3)c2)cc1	i	1.3
Cc1occc1C(=O)N1CCN(C(c2ccccc2)c2ccccc2)CC1	-6.4*	-6.4
COc1ccc(Br)cc1C(=O)Nc1ccccc1N1CCCC1	i	.
O=C(CN1CCN(S(=O)(=O)/C=C/c2ccccc2)CC1)Nc1ccccc1N1CCOCC1	i	.
O=C(Cc1ccc(F)cc1)Nc1nnc(-c2ccc(F)cc2)o1	i	.
CC(C)c1nnc(NC(=O)c2cccc(NC(=O)C(F)(F)F)c2)s1	-5.9*	-5.9
CCOc1ccc2ccccc2c1/C=N/NC(=O)CNC(=O)Cc1ccccc1	i	.
CC(C)CC(=O)NC(Nc1ccccc1F)C(Cl)(Cl)Cl (centres undefined)	i	.
C=CCSC1=N/C(=C\c2cc(OCC)c(OC(C)=O)c([N+](=O)[O-])c2)C(=O)S1	i	7.1*
Cc1ccc(C(=O)NC(=S)N(C)Cc2ccccc2)cc1	i	3.1
N#Cc1c(-c2ccccc2F)cc(C2CC2)nc1SCC(=O)c1cccs1	i	12*
O=C(C(Cc1ccccc1)n1cccc1)N1CCN(c2ccccc2)CC1 (centres undefined)	i	.
CCC(C)[C@H](NC(=O)c1cc2cc(Cl)ccc2n1C)C(=O)N1CCC(C(=O)O)CC1 (some centres undefined)	i	.
COc1ccc(-c2cc(C(F)(F)F)nc(N3CCN(c4ccc(F)cc4)CC3)n2)cc1OC	i	0.7
C[C@@H](CSc1ccccc1)CN1CC[C@H](C(C)(C)C)CCC1=O	-7.2*	-7.2
O=C(/C=C/c1ccccc1)Nc1cccnc1Oc1ccccc1F	i	0.6
CC1=C(C(=O)OC2CCCCCC2)C(c2ccc(C)o2)C2=C(CCCC2=O)N1 (centres undefined)	i	0.82
Cc1nc(NC(=O)C23CC4CC(CC(C4)C2)C3)sc1Cc1ccc2c(c1)OCO2	i	21*
CC1CCCN(C(=O)c2ccc([N+](=O)[O-])o2)C1 (centres undefined)	i	.
COc1ccc(Cl)c2sc(N(CCN(C)C)C(=O)CCS(=O)(=O)c3ccc(C)cc3)nc12	i	.
COc1cccc(/C=N/NC(=O)c2nc(-c3ccccc3)cc(-c3ccccc3)n2)c1	-6.9*	-6.9
Cc1ccc(NC(=O)c2cccc(C(=O)Nc3ccc(C)c(C)c3)n2)cc1C	-6.4*	-6.4
COc1ccc(N2CCN(C(CNC(=O)C(=O)NCc3cccs3)c3ccco3)CC2)cc1 (centres undefined)	i	1.4
SMILES	KCNQ2 block	KCNQ2 enhance
C=CCNC(=S)Nc1c(N)n(C)c(=O)n(C)c1=O	i	1.8
C/C(=N\NC(=O)c1nnn(-c2nonc2N)c1-c1ccc2c(c1)OCO2)c1cccs1	i	.
CCCn1c(=O)c(C(=O)NCc2ccncc2)c(O)c2ccccc21	i	0.05
COC(=O)CCC(=O)NC(=S)Nc1ccc(S(=O)(=O)Nc2cc(OC)nc(OC)n2)cc1	-6.4*	-6.4
Cc1cccc(NC(=O)CCCc2ccccc2)c1	i	.
COC(=O)c1ccc(-n2c(C)ccc2-c2ccccc2)cc1	-6.6*	-6.6
CCC(C)(C)n1nnnc1C(c1cc2cc(C)ccc2[nH]c1=O)N1CCCc2ccccc21 (centres undefined)	i	34*
Cc1ccccc1NC(=O)CC(O)(C(F)(F)F)C(F)(F)F	i	0.22
N#Cc1c(NCCCO)nc(-c2ccccc2)c2c1CCCC2	i	1.1
C=CCOc1ccc(C(=O)Nc2ccccc2C(=O)NCc2cccnc2)cc1	i	0.23
COc1ccc(CNc2ncc(-c3ccccc3)n2C)c(OC)c1OC	i	0.9
Cc1nc2ccccc2nc1N1CCC(C)CC1	i	0.87
COC(=O)Nc1c(-c2ccccc2)nc2ccc(Cl)cn12	i	.
O=C(/C=C/c1cn(CC(O)CN2CCCCC2)c2ccccc12)c1ccccc1 (centres undefined)	-5.7*	-5.7
COCCN1CCN(Cc2nc(Cc3ccc(OC)c(OC)c3)no2)CC1	i	1.3
Cc1onc(-c2c(Cl)cccc2Cl)c1C(=O)N=S(C)(=O)c1ccccc1 (centres undefined)	i	0.39
Cc1cc(C)n(-c2ccc(C(=O)NCc3ccc4c(c3)OCO4)cc2)n1	i	0.49
CCn1c(=O)n(CC)c2cc(N3CCCC3)c(NC(=O)c3cc(Cl)ccc3OC)cc21	i	.
CCOC(=O)N1CCN(C(=O)c2cccc(N3C(=O)NC4CC3(C)Oc3ccccc34)c2)CC1 (centres undefined)	i	2.8
Cc1cc(Sc2nc(N)ncc2[N+](=O)[O-])ncn1	i	.
Cc1noc(C)c1COc1cccc(C(=O)OCC(=O)NCCN2C(=O)CSC2=O)c1	i	8.3*

Screens: PubChem, Johns Hopkins Ion Channel Center
